Among all 310,000 compounds or so, about 2,200 (0.71%) showed an effect of 50% or more. Effects have a minus sign here. What follows is part of a selection rich in strong results, with near analogues and random picks from the rest.
What follows are compounds tested against human ether-à-go-go-related gene (hERG) potassium channel (human, UniProt Q12809) (assay: primary screen, population patch clamp on CHO cells stably expressing hERG; higher = less effect of the substance).
Sequence of human ether-à-go-go-related gene (hERG) potassium channel (Q12809 whole entry, looked up): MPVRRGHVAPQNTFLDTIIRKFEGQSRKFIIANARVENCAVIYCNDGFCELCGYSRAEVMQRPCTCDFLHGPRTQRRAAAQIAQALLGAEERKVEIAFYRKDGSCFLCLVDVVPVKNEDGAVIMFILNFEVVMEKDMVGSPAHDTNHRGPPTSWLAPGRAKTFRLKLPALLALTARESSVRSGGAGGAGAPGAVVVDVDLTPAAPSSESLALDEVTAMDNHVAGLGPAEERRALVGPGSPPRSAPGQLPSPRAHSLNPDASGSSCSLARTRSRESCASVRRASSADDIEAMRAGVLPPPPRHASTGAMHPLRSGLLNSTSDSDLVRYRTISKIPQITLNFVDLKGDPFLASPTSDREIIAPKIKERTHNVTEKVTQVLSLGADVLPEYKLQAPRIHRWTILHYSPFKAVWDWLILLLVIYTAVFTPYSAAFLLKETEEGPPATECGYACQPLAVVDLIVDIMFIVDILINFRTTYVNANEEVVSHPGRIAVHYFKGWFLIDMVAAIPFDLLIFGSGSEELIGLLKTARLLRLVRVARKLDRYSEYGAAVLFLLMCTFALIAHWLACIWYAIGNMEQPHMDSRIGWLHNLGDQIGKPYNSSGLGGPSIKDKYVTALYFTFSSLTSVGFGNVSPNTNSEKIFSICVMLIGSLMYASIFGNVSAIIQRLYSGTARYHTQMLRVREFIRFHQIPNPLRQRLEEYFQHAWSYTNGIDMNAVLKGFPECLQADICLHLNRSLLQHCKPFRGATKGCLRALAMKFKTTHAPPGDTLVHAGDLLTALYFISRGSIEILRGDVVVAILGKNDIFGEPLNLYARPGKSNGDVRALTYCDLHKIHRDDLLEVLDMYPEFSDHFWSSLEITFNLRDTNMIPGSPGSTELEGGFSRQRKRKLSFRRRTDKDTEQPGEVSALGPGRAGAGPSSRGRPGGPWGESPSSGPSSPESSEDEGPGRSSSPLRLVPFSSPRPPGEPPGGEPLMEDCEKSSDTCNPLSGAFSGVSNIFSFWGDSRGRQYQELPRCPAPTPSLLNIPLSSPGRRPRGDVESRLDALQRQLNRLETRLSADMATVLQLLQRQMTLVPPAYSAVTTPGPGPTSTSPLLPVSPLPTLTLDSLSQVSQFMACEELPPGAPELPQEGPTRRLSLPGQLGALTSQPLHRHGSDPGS

Structure (SMILES) | hERG current change (%, negative = inhibition) at 1uM [%]
CC(C)C[C@@H](CSc1ccc(Br)cc1)N1CCN(CCc2ccccc2)CCC1=O | -28.9
Cc1ccc(S(=O)(=O)NCCOCCNS(=O)(=O)c2ccc(C)cc2)cc1 | -2.18
COc1ccc(N2CCN(C(=O)CSc3ccc([N+](=O)[O-])cc3)CC2)cc1 | -85.1
CN1CCN(C(=O)c2cnn(-c3ccccc3)c2NC(=O)c2ccccc2)CC1 | 10.4
COc1ccc(CCNC(=O)c2ccc(CN3CCC(Cc4ccccc4)CC3)cc2)cc1OC | -3.19
CCC(=O)c1ccc(OCC(=O)OCC(=O)NC2CCCC2)cc1 | 14.5
O=C(Nc1cccc(Cl)c1)c1cncn1-c1ccc(F)cc1 | -52.8
Cc1ccc(NC(=S)NC(=O)c2ccc(Br)o2)c(C)c1 | 13.3
CSc1ccc(C(=O)C2CCCN(CCCn3cccn3)C2)cc1 (centres unmarked) | -78.3
COc1cc(S(=O)(=O)N2CCN(C(=O)c3ccco3)CC2)ccc1Cl | 8.83
CCOc1ccccc1NC(=O)C(=O)NCCC1=CCCCC1 | 9.84
O=C(Nc1ccc(Cl)c(Cl)c1)N(CCCN1CCOCC1)Cc1cccs1 | -41.8
CCOC(=O)N(NC(=O)C(O)(CC(C)C)CC(C)C)c1ccccc1 | 6.37
O=C(c1cc(F)ccc1F)C1CCCN(C(=O)CSc2ccccn2)C1 (centres unmarked) | -3.1
O=C(Nc1ccnn1C1CCN(C/C=C/c2ccc(F)cc2)CC1)C1CCCC1 | -79.3
C=CCOc1ccccc1CNCCc1ccc(S(N)(=O)=O)cc1.Cl | -6.97
CN1CCN(c2ccccc2NC(=O)c2cc(Br)ccc2Cl)CC1 | -53.1
Cc1ccc(NC(=O)c2cc(NC(=O)CCC(=O)O)ccc2N2CCCCC2)cc1 | 11.9
COc1ccccc1CCNCc1ccc(OC)c(OCc2ccccc2)c1 | -29.4

Structure (SMILES) | hERG current change (%, negative = inhibition) at 1uM [%]
O=C(NCCN1CCN(S(=O)(=O)c2ccc([N+](=O)[O-])cc2)CC1)C(=O)Nc1ccccc1 | 2.87
COc1ccc(C2c3ccc4ccccc4c3Oc3ncn(CCCN(C)C)c(=N)c32)cc1 (centres unmarked) | -29
CCOc1ccccc1OCC(=O)Nc1ccc(S(=O)(=O)Nc2nc(C)cc(C)n2)cc1 | 0.94
CCn1c(C)[n+](CCOCC[n+]2c(C)n(CC)c3cc(Cl)c(Cl)cc32)c2cc(Cl)c(Cl)cc21.[I-] | 8.45
COc1ccc(N2CCN(CCCNC(=O)c3ccc(CS(=O)(=O)c4ccc(OC)cc4)o3)CC2)cc1 | -43.1
CC1(C)CC(NC(=O)COc2ccc3ccc(=O)oc3c2)CC(C)(C)N1 | 13.6
[Cl-].[NH3+]CCCn1c(C(=O)c2ccc(Cl)cc2)c2ccc([N+](=O)[O-])cc2[n+]1[O-] | -47.1
COc1ccc(C(=O)NCC(=O)OC2CCCCC2=O)cc1 (centres unmarked) | -0.0213
CN(C)c1ccc(CNS(=O)(=O)c2csc(C(N)=O)c2)cc1 | 13
Cc1ccccc1N1CCN(C2CCCN(C(=O)c3ccc(Cl)s3)C2)CC1 (centres unmarked) | 1.61
CCN(CC(=O)Nc1ccc(NC(C)=O)cc1)C(=O)c1cc2c(s1)CCCCC2 | 2.11
Cc1ccc(Cn2c(SCCN3CCOCC3)nc3c2c(=O)n(C)c(=O)n3C)cc1 | -6.9
COCCCNC(=O)c1cc(C)nc2ccc(F)cc12 | -1.73
COc1cc(CN2CCC(CO)(Cc3cccc(C(F)(F)F)c3)CC2)ccc1F | -15.9
CCOC(=O)Cn1ncc2c3ccccc3n(CC(=O)OCC)c2c1=O | 13.4
N#Cc1nc(COc2cccc(Cl)c2)oc1NCCN1CCOCC1 | -22.3
CCOC(=O)c1ccc(NC(=S)N(CCCN2CCCC(C)C2)Cc2ccco2)cc1 (centres unmarked) | -42.8
COc1cccc(-c2nc(CS(=O)(=O)CC(=O)NCCCN3CC(C)CC(C)C3)c(C)o2)c1 (centres unmarked) | -5.41
COc1ccc(S(=O)(=O)Nc2ccccc2OC)cc1NC(=O)c1cc2ccccc2oc1=O | -4.91

Structure (SMILES) | hERG current change (%, negative = inhibition) at 1uM [%]
Cc1[nH]c2ccccc2c1C(=O)CSc1nc2cc(S(=O)(=O)N3CCCCC3)ccc2o1 | 9.62
Cc1ccc(NC(=O)NC2CC(=O)N(c3ccc4c(c3)OCCO4)C2)cc1 (centres unmarked) | 11.3
S=C(c1ccc(-c2ccccc2)cc1)N1CCOCC1 | 7.87
CCn1c(SCC(=O)Nc2ccc(C(C)=O)cc2)nc2nc3c(cc2c1=O)COC(C)(C)C3 | 14.1
Cc1c(C(=O)c2ccccc2)c(=O)n(C)c(=O)n1C | 9.65
Cn1nccc1C(=O)NC1CC(C)(C)Cc2c1cnn2-c1ccc(F)cc1 (centres unmarked) | -20
CC(Cc1ccc(Cl)cc1)N1CCC(n2nccc2NC(=O)C2CCCC2)CC1 (centres unmarked) | -67.5
COc1ccccc1C(=O)N/N=C/c1cnc2ccccc2n1 | 6.27
Cc1cccc(OCC(=O)Nc2ccc3c(c2)nc(CCN2CCN(C)CC2)n3C)c1 | -6.31
Cc1ccc(C(=O)N/C(=C\c2ccc(-c3ccc(Cl)cc3)o2)C(=O)NCCCN(C)C)cc1 | -93.5
CCOC(=O)C1CCCN(C(=O)CC(c2ccccc2)c2ccccc2)C1 (centres unmarked) | -2.54
Cc1cc(Br)ccc1OCCOCCN1CCCC1.O=C(O)C(=O)O | -9.41
CSc1nc(NCc2ccco2)c2c3c(sc2n1)CN(C)CC3 | -38.8
CC(C)c1c(C(=O)N/N=C/c2ccccc2C(=O)O)nnn1-c1nonc1N | 7.36
OC1CCCN(CC(O)COc2ccc(-c3ccccc3)cc2)C1 (centres unmarked) | -0.151
CC(C)(C)c1ccc(C(=O)N2CCN(CCNC(=O)C(=O)NCc3ccccc3)CC2)cc1 | -8.22
CCOC(=O)c1c(NC(=O)CCS(=O)(=O)c2ccccc2)sc2c1CCN(C(C)C)C2.Cl | -64.6
COCCCNC(=O)CCn1c(=O)c2ccccc2n(CC(=O)Nc2cc(Cl)ccc2C)c1=O | 2.79

Reference: paper PMC4336329 (PLoS ONE, 2015)
